Reference: PubChem BioAssay (EPA / NIEHS)
Where a structure was tested more than once in an assay, its records may differ in their call. Activity calls are given as the source filed them. How the source made its calls: active means hit-call score of the fitted dose curve at least 0.9, where 1 is the maximum; inactive means score below 0.9.

Assays:
[1] = read-out: Matrix Metallopeptidase 9 (MMP9), MMP9 (gene 4318); assay: BSK_BF4T_MMP9: BioMAP Diversity Plus: BF4T Assay for Matrix Metallopeptidase 9 (MMP9) Biomarker Activity (AID 2284276); conditions: primary human bronchial epithelial cells with fibroblasts
Summary of the method: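 MMP-9 levels were measured by ELISA after 24 h exposure of bronchial epithelial cell/dermal fibroblast co-cultures, with DMSO as baseline. Parallel cultures were stained with 0.1% SRB after TCA fixation, read at 560 nm, to flag overt cytotoxicity.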

[2] = read-out: Interleukin-8 (IL8), CXCL8 (gene 3576); assay: BSK_IMphg_IL8: BioMAP Diversity Plus: IMphg Assay for Interleukin-8 (IL8) Biomarker Activity (AID 2284277); conditions: primary human endothelial cells with macrophages
Summary of the method: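 IL-8 levels were measured by ELISA 24 h after dosing in primary human venular endothelial cell–macrophage cultures, referenced to DMSO; parallel SRB staining monitored overt cytotoxicity.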

[3] = read-out: Intercellular Adhesion Molecule 1 (ICAM1), ICAM1 (gene 3383); assay: BSK_BE3C_ICAM1: BioMAP Diversity Plus: BE3C Assay for Intercellular Adhesion Molecule 1 (ICAM1) Biomarker Activity (AID 2284278); conditions: primary human bronchial epithelial cells;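 further: cell-surface ICAM-1 protein level quantified by ELISA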
Summary of the method: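 Here, ICAM-1 levels on confluent human bronchial epithelial primary cells are read by ELISA at 24 h after chemical dosing. Parallel SRB staining (0.1% after 10% TCA fixation, 560 nm) checks cytotoxicity.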

[4] = read-out: Interferon-inducible T-cell alpha chemoattractant (ITAC), CXCL11 (gene 6373); assay: BSK_BE3C_ITAC: BioMAP Diversity Plus: BE3C Assay for Interferon-inducible T-cell alpha chemoattractant (ITAC) Biomarker Activity (AID 2284279); conditions: primary human bronchial epithelial cells
Summary of the method: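 ELISA read-out of I-TAC after 24 h chemical dosing of human lung primary bronchial epithelial cells; gain-of-signal fit vs DMSO baseline. Parallel SRB total-protein staining (0.1% SRB, 10% TCA fixation, 560 nm) assessed cytotoxicity.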

[5] = read-out: Interleukin-8 (IL8), CXCL8 (gene 3576); assay: BSK_BE3C_IL8: BioMAP Diversity Plus: BE3C Assay for Interleukin-8 (IL8) Biomarker Activity (AID 2284280); conditions: primary human bronchial epithelial cells
Summary of the method: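 Dose human bronchial epithelial cells with chemical; incubate 24 h; quantify IL-8 by ELISA; fit response upward versus DMSO controls.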

[6] = read-out: Epidermal growth factor receptor (EGFR), EGFR (gene 1956); assay: BSK_BE3C_EGFR: BioMAP Diversity Plus: BE3C Assay for Epidermal growth factor receptor (EGFR) Biomarker Activity (AID 2284281); conditions: primary human bronchial epithelial cells
Summary of the method: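 ELISA read-out of EGFR levels on human bronchial epithelial primary cells collected 24 h post-dosing. DMSO served as negative control and baseline for gain-of-signal fitting.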

KRT18 (gene 3875) = assay: BSK_BE3C_Keratin818: BioMAP Diversity Plus: BE3C Assay for Keratin 818 Biomarker Activity (AID 2284282); conditions: primary human bronchial epithelial cells
Summary of the method: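 Keratin 8/18 levels, detected by ELISA, served as the endpoint after 24 h chemical exposure of primary human bronchial epithelial cells. Gain of signal relative to DMSO negative control defined activity.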

[7] = read-out: Matrix Metallopeptidase 9 (MMP9), MMP9 (gene 4318); assay: BSK_BE3C_MMP9: BioMAP Diversity Plus: BE3C Assay for Matrix Metallopeptidase 9 (MMP9) Biomarker Activity (AID 2284283); conditions: primary human bronchial epithelial cells
Summary of the method: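 MMP9 is measured by ELISA after a 24 h compound exposure of primary human bronchial epithelial cultures. Parallel SRB staining gives overt cytotoxicity. Values fitted in the positive direction against DMSO.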

[8] = read-out: Plasminogen activator inhibitor-1 (PAI1), SERPINE1 (gene 5054); assay: BSK_CASM3C_PAI1: BioMAP Diversity Plus: CASM3C Assay for Plasminogen activator inhibitor-1 (PAI1) Biomarker Activity (AID 2284284); conditions: primary human coronary artery smooth muscle cells;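 further: PAI-1 protein level measured by ELISA 24 h after dosing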
[9] = read-out: Monocyte Chemoattractant Protein-1 (MCP1), CCL2 (gene 6347); assay: BSK_hDFCGF_MCP1: BioMAP Diversity Plus: hDFCGF Assay for Monocyte Chemoattractant Protein-1 (MCP1) Biomarker Activity (AID 2284285); conditions: primary human foreskin fibroblasts
Summary of the method: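 MCP-1 ELISA readout was taken 24 hours after dosing primary human dermal fibroblasts in the hDFCGF system, with DMSO as baseline. Parallel sulforhodamine B staining of total protein tracked overt cytotoxicity.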

Measured: AC50

OC(O)(C(F)C(O)(O)C(F)(F)F)C(F)(F)F
inactive: [1] | [2] | [3] | [4] | [5] | [6] | KRT18 (gene 3875) | [7] | [8] | [9]
active: [2] 50.1 µM | [5] 22 µM

OCCC(F)(F)C(F)(F)C(F)(F)C(F)(F)F
inactive: all assays above

O=C(Cl)C(F)(F)C(F)(F)C(F)(F)C(=O)Cl
inactive: all assays above

FC(F)(F)C(F)(F)C(F)(F)C(F)(F)C(F)(F)C(F)(F)I
active: [9] 28.2 µM
inactive: [1] | [2] | [3] | [4] | [5] | [6] | KRT18 (gene 3875) | [7] | [8] | [9]

FC(F)C(F)(F)COCC1CO1 (stereo not drawn)
inactive: all assays above

FC(F)=C(F)C(F)(F)C(F)(F)C(F)(F)C(F)(F)C(F)(F)C(F)(F)F
inactive: all assays above

FC(F)(F)COC(OCC(F)(F)F)OCC(F)(F)F
inactive: all assays above

C[Si](C)(C)C(F)(F)C(F)(F)C(F)(F)F
inactive: all assays above

NCC(F)(F)C(F)(F)C(F)(F)C(F)(F)F
inactive: all assays above

O=S(=O)(O)CCC(F)(F)C(F)(F)C(F)(F)C(F)(F)C(F)(F)C(F)(F)F
inactive: all assays above
